About 8,800 targets were measured; listed, in parts, are those with a hit and a random draw of the rest. About 0.5% of all pairs of compound and target were hits.
Tests used:
Assay in all cases: log2 fold change, soluble protein after heating vs DMSO (PISA); higher = thermal stabilisation; K562 lysate, 10 uM; active = over 0.2 and 3.5 SD of the protein, either way, in both replicates (recomputed)
lapatinib = compound: CS(=O)(=O)CCNCc1ccc(-c2ccc3ncnc(Nc4ccc(OCc5cccc(F)c5)c(Cl)c4)c3c2)o1 [lapatinib]
How it was run: (§1)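 Dounce homogenisation of K562 pellets in PBS pH 7.4 with 1 mM MgCl2 produced a crude extract, used at 1 mg/mL protein. Exposure to 10 μM compound lasted 30 min, and aliquots were then heated for 3 min across 48°C-58°C, pooled and brought to 0.5% NP-40 at 4°C. The supernatant after 21,000xg for 90 min was quantified by TMTpro 16plex LC-MS/MS with channel sums equalised. Duplicate values are given as log-two fold change in thermal stability relative to solvent controls.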

crizotinib = compound: C[C@@H](Oc1cc(-c2cnn(C3CCNCC3)c2)cnc1N)c1c(Cl)ccc(F)c1Cl [crizotinib]
How it was run: as §1

[1] = compound: C[C@H](C1=CC=C(C=C1)C(=O)NC2=C3C=CNC3=NC=C2)N
How it was run: as §1

duvelisib = compound: C[C@H](Nc1ncnc2nc[nH]c12)c1cc2cccc(Cl)c2c(=O)n1-c1ccccc1 [duvelisib]
How it was run: as §1

gandotinib = compound: Cc1cc(Nc2cc(CN3CCOCC3)c3nc(C)c(Cc4ccc(Cl)cc4F)n3n2)n[nH]1 [gandotinib]
How it was run: as §1

tozasertib = compound: Cc1cc(Nc2cc(N3CCN(C)CC3)nc(Sc3ccc(NC(=O)C4CC4)cc3)n2)n[nH]1 [tozasertib]
How it was run: as §1

doramapimod = compound: Cc1ccc(-n2nc(C(C)(C)C)cc2NC(=O)Nc2ccc(OCCN3CCOCC3)c3ccccc23)cc1 [doramapimod]
How it was run: as §1

[2] = compound: Cc1cccc(CC(=O)N2CCc3c2ccc(-c2cn(C)c4ncnc(N)c24)c3F)n1
How it was run: as §1

pictilisib = compound: CS(=O)(=O)N1CCN(Cc2cc3nc(-c4cccc5[nH]ncc45)nc(N4CCOCC4)c3s2)CC1 [pictilisib]
How it was run: as §1

bafetinib = compound: Cc1ccc(NC(=O)c2ccc(CN3CC[C@H](N(C)C)C3)c(C(F)(F)F)c2)cc1Nc1nccc(-c2cncnc2)n1 [bafetinib]
How it was run: as §1

Measured: log2 fold change

S100A6 (UniProt P06703)
inactive: lapatinib 0.069 | crizotinib 0.119 | [1] 0.088 | duvelisib 0 | gandotinib 0.207 | tozasertib -0.038 | doramapimod -0.017 | [2] -0.119

RLIM (UniProt Q9NVW2)
UniProt Q9NVW2, sequence (Q9NVW2 whole entry, looked up): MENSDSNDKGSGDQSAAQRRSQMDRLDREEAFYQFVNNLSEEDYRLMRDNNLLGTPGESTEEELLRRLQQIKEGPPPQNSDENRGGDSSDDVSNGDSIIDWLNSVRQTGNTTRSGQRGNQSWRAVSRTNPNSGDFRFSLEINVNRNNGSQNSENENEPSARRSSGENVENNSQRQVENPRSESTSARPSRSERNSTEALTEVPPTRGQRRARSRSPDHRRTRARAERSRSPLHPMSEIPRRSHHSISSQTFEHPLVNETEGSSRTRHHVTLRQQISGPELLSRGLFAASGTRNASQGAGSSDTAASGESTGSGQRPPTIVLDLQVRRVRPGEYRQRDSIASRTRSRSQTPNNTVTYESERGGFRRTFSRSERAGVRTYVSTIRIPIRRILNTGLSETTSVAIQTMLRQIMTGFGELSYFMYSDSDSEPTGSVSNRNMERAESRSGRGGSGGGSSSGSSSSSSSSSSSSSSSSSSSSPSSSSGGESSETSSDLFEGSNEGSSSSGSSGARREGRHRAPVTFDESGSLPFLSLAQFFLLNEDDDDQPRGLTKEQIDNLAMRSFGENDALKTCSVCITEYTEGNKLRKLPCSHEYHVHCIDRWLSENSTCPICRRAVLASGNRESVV
inactive: pictilisib -0.053 | crizotinib -0.323 | doramapimod -0.044 | bafetinib -0.193

RNF24 isoform 2 (UniProt Q9Y225)
UniProt Q9Y225, sequence (Q9Y225 whole entry, looked up): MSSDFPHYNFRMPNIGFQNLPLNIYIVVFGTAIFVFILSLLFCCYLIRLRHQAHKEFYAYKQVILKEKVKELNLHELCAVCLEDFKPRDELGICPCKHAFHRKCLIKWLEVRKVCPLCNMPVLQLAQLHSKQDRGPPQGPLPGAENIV
inactive: pictilisib -0.089 | crizotinib -0.074 | [1] -0.173 | gandotinib 0.117 | doramapimod -0.093 | bafetinib -0.477 | [2] 0.028

RAD54L (UniProt Q92698)
UniProt Q92698, sequence (Q92698 whole entry, looked up): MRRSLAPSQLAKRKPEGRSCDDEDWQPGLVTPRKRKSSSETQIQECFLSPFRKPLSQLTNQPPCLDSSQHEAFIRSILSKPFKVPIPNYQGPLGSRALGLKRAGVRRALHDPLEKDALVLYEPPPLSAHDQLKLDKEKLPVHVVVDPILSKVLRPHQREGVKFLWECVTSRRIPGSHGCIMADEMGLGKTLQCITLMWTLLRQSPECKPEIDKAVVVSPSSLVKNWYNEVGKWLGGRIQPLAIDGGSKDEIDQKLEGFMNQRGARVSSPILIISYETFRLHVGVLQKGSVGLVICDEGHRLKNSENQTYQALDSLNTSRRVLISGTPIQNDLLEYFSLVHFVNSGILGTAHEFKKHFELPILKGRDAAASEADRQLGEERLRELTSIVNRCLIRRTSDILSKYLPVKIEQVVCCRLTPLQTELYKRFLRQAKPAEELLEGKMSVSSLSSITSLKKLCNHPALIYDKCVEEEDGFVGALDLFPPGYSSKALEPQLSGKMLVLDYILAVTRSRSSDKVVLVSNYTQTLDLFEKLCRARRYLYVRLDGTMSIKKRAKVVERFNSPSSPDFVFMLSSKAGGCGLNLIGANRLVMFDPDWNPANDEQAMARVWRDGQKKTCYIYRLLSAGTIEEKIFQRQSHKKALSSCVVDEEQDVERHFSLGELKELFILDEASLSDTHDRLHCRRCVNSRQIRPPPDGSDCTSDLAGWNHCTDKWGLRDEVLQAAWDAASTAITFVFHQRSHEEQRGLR
active: [1] -1.75
inactive: lapatinib -0.029 | pictilisib 0.029 | duvelisib 0.109 | gandotinib 0.454 | bafetinib -0.185 | [2] 0.617

RHBDD1 (UniProt Q8TEB9)
UniProt Q8TEB9, sequence (Q8TEB9 whole entry, looked up): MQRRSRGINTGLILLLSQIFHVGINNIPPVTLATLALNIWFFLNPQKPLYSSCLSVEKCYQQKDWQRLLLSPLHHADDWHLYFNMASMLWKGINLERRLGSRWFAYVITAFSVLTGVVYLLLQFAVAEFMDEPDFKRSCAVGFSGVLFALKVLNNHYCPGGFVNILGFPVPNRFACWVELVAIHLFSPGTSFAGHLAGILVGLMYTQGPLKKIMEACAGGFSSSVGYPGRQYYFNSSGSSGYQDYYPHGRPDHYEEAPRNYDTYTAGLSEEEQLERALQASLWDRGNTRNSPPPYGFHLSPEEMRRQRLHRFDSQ
inactive: lapatinib 0.06 | pictilisib -0.216 | [1] 0.036 | gandotinib -0.118 | tozasertib -0.071 | bafetinib -0.133 | [2] -0.028

SCNM1 (UniProt Q9BWG6)
inactive: lapatinib 0.006 | crizotinib 0.057 | [1] 0.022 | duvelisib 0.057 | gandotinib 0.015 | tozasertib -0.039 | doramapimod -0.017 | [2] -0.157

RAD17 (UniProt O75943)
UniProt O75943, sequence (O75943 whole entry, looked up): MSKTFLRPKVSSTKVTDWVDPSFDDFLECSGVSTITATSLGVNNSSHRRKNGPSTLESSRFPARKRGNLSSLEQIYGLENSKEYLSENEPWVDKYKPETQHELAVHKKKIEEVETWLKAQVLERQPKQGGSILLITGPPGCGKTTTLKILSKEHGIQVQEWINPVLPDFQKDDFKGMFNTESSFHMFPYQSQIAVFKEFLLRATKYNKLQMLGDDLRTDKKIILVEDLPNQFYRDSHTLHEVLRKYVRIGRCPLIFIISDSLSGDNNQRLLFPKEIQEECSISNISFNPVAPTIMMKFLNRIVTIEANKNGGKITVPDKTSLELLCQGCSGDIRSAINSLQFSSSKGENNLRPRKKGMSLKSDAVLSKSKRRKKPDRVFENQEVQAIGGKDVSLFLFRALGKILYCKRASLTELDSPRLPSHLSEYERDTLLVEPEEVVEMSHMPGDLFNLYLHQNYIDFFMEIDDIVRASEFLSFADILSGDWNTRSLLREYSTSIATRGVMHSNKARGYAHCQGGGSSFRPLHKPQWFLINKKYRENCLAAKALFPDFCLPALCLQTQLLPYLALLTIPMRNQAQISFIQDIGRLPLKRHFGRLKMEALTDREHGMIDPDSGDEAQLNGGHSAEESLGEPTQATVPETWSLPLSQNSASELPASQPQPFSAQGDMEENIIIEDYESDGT
inactive: pictilisib -0.019 | crizotinib -0.01 | [1] 0.021 | duvelisib -0.027 | gandotinib -0.194 | tozasertib 0.005 | doramapimod -0.015 | bafetinib 0 | [2] -0.055

RBBP7 (UniProt Q16576)
UniProt Q16576, sequence (Q16576 whole entry, looked up): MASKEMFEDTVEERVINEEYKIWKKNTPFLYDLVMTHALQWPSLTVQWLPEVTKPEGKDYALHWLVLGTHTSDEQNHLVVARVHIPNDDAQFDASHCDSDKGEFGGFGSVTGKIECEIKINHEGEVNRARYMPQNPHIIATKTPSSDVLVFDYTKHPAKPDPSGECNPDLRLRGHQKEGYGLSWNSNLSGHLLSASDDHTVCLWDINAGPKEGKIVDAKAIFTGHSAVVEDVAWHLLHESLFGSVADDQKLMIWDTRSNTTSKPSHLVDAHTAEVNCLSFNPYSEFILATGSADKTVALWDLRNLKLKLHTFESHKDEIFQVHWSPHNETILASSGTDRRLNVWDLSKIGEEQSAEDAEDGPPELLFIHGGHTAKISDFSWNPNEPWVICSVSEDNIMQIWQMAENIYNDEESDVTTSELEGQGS
inactive: lapatinib 0.001 | pictilisib 0.007 | crizotinib 0.026 | duvelisib 0.02 | tozasertib 0.073 | doramapimod -0.036 | bafetinib -0.072

RBM4 isoform 3 (UniProt Q9BWF3)
inactive: crizotinib 0.114 | doramapimod 0.016

RUFY2 isoform 1 (UniProt Q8WXA3)
UniProt Q8WXA3, sequence (Q8WXA3 whole entry, looked up): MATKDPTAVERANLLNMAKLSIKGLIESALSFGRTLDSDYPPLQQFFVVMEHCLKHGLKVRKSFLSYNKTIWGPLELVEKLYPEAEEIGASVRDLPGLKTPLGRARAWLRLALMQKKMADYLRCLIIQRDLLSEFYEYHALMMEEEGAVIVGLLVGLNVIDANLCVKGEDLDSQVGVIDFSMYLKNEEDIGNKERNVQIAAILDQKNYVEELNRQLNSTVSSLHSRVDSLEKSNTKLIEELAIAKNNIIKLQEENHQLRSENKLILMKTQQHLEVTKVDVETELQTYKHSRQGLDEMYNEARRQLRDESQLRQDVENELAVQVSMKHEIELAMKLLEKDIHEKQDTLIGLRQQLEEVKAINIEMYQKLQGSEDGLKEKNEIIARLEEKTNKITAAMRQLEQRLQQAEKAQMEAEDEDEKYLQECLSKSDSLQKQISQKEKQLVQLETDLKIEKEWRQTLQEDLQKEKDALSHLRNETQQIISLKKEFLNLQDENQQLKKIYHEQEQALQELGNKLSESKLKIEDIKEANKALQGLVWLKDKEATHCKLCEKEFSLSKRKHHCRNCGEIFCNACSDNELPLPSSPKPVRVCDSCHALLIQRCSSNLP
inactive: crizotinib -0.015 | [1] 0.116 | gandotinib 0.072 | tozasertib 0.131 | doramapimod -0.136 | bafetinib 0.177 | [2] -0.099
active: pictilisib -0.533

RALGAPB isoform 3 (UniProt Q86X10)
UniProt Q86X10, sequence (Q86X10 whole entry, looked up): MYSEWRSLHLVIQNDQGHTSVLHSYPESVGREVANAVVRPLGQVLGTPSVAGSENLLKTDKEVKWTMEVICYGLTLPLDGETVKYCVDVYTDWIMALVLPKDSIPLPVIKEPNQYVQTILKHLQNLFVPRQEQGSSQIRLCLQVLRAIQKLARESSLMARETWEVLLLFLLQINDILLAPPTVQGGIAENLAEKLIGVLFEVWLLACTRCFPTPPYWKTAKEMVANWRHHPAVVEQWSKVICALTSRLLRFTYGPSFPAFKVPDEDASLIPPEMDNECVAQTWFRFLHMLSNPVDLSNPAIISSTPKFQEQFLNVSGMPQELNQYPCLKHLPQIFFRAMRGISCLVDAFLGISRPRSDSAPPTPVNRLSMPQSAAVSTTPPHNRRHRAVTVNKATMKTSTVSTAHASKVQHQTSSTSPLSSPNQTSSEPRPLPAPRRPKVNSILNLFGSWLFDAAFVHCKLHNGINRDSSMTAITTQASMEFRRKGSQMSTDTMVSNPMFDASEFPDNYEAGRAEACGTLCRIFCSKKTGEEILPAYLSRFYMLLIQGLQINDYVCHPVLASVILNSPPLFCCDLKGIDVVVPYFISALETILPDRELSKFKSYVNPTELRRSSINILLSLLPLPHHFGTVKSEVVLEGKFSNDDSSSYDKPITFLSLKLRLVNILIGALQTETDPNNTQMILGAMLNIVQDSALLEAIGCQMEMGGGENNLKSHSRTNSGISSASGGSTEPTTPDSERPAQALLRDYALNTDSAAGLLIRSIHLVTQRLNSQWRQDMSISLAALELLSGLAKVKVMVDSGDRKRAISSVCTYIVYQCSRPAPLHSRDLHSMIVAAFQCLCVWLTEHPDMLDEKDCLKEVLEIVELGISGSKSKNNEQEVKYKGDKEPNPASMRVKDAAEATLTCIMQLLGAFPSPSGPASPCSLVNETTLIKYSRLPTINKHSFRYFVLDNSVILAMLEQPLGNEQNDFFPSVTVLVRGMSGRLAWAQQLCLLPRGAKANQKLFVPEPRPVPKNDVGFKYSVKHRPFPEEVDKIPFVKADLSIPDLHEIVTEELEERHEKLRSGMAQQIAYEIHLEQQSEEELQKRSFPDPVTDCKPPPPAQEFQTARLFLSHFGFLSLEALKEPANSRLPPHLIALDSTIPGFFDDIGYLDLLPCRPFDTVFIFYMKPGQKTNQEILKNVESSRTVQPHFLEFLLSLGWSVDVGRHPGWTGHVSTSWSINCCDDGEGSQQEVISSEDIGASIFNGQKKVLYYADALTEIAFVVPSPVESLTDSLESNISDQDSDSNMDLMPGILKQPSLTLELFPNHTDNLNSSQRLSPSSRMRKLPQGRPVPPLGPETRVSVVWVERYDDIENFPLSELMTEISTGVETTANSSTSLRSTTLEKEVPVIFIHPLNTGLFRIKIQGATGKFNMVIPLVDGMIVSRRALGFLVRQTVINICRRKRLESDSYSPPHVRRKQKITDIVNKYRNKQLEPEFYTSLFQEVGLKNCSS
inactive: pictilisib -0.018 | [1] -0.04 | duvelisib -0.396 | gandotinib -0.33 | tozasertib 0.027 | bafetinib -0.255 | [2] -0.026

SATB2 (UniProt Q9UPW6)
inactive: lapatinib -0.009 | crizotinib 0.009 | [1] 0.042 | duvelisib 0.03 | gandotinib -0.039 | tozasertib -0.008 | doramapimod 0.002 | [2] -0.008

— the supplement of paper PMC10849652
